Measured values: PubChem BioAssay (NCATS)
Records with an inconclusive call do not appear. The source made the active and inactive calls. Unless noted, calls come from the whole dose curve.

Key:
[1] = molecular target: Luciferin 4-monooxygenase (Photinus pyralis) (UniProt P08659); experiment: Biochemical firefly luciferase enzyme assay for NPC (AID 624030; active = well fitted curve in the direction sought with a large enough effect; an effect the other way counts as inactive or inconclusive;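 note: purified P. pyralis luciferase at 10 nM with luciferin and ATP substrate; series mostly up to about 59 µM; 0% = DMSO and -100% = full luciferase inhibition by PTC124 control; nearly all actives have a fitted effect of over 70% in size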)
Summary of the method: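 Direct inhibition of firefly luciferase enzyme (10 nM final, 50 mM Tris Acetate) assessed by luminescence within 5 minutes. Percent activity scaled between DMSO and PTC124 positive control, with concentration-effect curves classified by fit quality and response.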

[2] = S16 Schwann cell viability assay (CellTiter-Glo assay) (AID 624031; active = well fitted curve in the direction sought with a large enough effect; an effect the other way counts as inactive or inconclusive;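 note: cellular ATP luminescence as a viability measure; series mostly up to about 58 µM; plate controls were DMSO-treated cells for no effect and cell-free wells for full effect; nearly all actives have a fitted effect of over 70% in size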)
Summary of the method: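 Native S16 Schwann cells (rat), serum-containing medium, overnight attachment then 24 h drug exposure at 37 °C/5% CO2. CellTiter-Glo ATP signal; normalized to cell-free and vehicle wells.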

[3] = molecular target: Vitamin D3 receptor (Homo sapiens) (UniProt P11473); experiment: qHTS assay for small molecule agonists of vitamin D receptor signaling (AID 588543);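 note: 0% = DMSO basal and 100% = reference agonist control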
Summary of the method: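 GeneBLAzer VDR-UAS-bla HEK293T cells in 2% charcoal-stripped FBS medium were dosed with compound titrations for 16 h at 37 °C; CCF4 β-lactamase readout (405 nm ex, 460/530 nm em). EC50 and efficacy from Hill fits, normalized to 50 nM calcitriol (100%) and DMSO (0%).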

[4] = molecular target: Thyroid hormone receptor beta (Homo sapiens) (UniProt P10828); experiment: qHTS assay for small molecule agonists of thyroid hormone receptor beta signaling (AID 588545)
Summary of the method: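 Agonist activity was read as beta-lactamase CCF4 fluorescence (405 ex, 460/530 em), scaled between DMSO (0%) and 10 nM T3 (100%), then Hill-fitted for EC50 and efficacy. HEK 293 TR-UAS-bla cells in 2% charcoal/dextran FBS medium were exposed 18 h at 37 C.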

[5] = molecular target: Thyroid hormone receptor beta (Homo sapiens) (UniProt P10828); experiment: qHTS assay for small molecule antagonists of thyroid hormone receptor beta signaling (AID 588547; active = well fitted inhibition curve with a large enough effect in the signal ratio, with a control signal flat, not every such curve was filed as active; the % refers to the signal ratio;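 note: cells stimulated with 0.4 nM T3 agonist during compound exposure; series mostly up to about 77 µM; % is set by controls: 0 for no effect and ±100 for the full control effect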); conditions: TR-UAS-bla HEK293, beta-lactamase ratio, antagonist mode, 18 h
Summary of the method: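 Inhibition of T3-driven (0.4nM final) beta-lactamase reporter activity was measured over 0.59 nM to 92 uM compound after 18 h at 37 C. The cells were GripTite HEK293 TR-UAS-bla in charcoal/dextran-stripped serum, with CCF4 ratio read-out and IC50 from Hill fits.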

[6] = qHTS assay for small molecule agonists of retinoid X receptor alpha signaling (AID 588544); conditions: HEK293T RXRa-UAS-bla, beta-lactamase reporter, 18 h; 530 nm emission
[7] = molecular target: Retinoic acid receptor RXR-alpha (Homo sapiens) (UniProt P19793); experiment: as above
[8] = qHTS assay for small molecule antagonists of retinoid X receptor alpha signaling (AID 588546; active = well fitted inhibition curve with a large enough effect in the signal ratio, with a control signal flat, not every such curve was filed as active; the % refers to the signal ratio;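 note: cells stimulated with 9-cis-retinoic acid as agonist; % is set by controls: 0 for no effect and ±100 for the full control effect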); conditions: HEK293T RXRa-UAS-bla, beta-lactamase ratio, antagonist mode; measured here: W530 green channel, cytotoxicity proxy
Summary of the method: (§1)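 Beta-lactamase reporter inhibition, read as CCF4 fluorescence ratio (ex 405, em 460/530 nm) after 2 h at RT. HEK293T UAS-bla cells, 2500/well, were stimulated with 9-cis-RA at 500 or 100 nM final alongside test compound for 18 h at 37 C.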

[9] = molecular target: Retinoic acid receptor RXR-alpha (Homo sapiens) (UniProt P19793); experiment: as above; conditions: HEK293T RXRa-UAS-bla, beta-lactamase ratio, antagonist mode
Summary of the method: as §1

[10] = molecular target: Voltage-gated inwardly rectifying potassium channel KCNH2 (Homo sapiens) (UniProt Q12809); experiment: qHTS Assay for Small Molecule Inhibitors of the Human hERG Channel Activity (AID 588834; active = well fitted curve in the direction sought with a large enough effect; an effect the other way counts as inactive or inconclusive;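 note: top concentration of the series differs between compounds; % is set by controls: 0 for no effect and ±100 for the full control effect; lower thallium flux fluorescence means stronger hERG block; nearly all actives have a fitted effect of over 50% in size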)
Summary of the method: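 U2OS cells transduced with hERG via BacMam (MOI ~100), plated 2000/well, loaded with FluxOR thallium dye, compound ~10 min, then stimulation buffer; fluorescence decrease read kinetically; AC50 from Hill fits.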

Sequence of Vitamin D3 receptor (Homo sapiens) (P11473 whole entry, looked up): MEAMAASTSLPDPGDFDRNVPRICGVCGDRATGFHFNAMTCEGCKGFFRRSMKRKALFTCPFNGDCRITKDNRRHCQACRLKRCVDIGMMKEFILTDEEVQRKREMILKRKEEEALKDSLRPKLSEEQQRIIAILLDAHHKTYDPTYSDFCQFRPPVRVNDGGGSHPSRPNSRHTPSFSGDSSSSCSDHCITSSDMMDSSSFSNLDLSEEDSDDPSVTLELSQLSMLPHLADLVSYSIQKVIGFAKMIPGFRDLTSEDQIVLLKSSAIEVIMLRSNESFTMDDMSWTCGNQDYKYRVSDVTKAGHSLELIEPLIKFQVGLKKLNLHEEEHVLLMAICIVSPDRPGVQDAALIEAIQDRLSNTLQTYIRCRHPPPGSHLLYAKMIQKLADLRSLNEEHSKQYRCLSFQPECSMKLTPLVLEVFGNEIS
Sequence of Luciferin 4-monooxygenase (Photinus pyralis) (P08659 whole entry, looked up): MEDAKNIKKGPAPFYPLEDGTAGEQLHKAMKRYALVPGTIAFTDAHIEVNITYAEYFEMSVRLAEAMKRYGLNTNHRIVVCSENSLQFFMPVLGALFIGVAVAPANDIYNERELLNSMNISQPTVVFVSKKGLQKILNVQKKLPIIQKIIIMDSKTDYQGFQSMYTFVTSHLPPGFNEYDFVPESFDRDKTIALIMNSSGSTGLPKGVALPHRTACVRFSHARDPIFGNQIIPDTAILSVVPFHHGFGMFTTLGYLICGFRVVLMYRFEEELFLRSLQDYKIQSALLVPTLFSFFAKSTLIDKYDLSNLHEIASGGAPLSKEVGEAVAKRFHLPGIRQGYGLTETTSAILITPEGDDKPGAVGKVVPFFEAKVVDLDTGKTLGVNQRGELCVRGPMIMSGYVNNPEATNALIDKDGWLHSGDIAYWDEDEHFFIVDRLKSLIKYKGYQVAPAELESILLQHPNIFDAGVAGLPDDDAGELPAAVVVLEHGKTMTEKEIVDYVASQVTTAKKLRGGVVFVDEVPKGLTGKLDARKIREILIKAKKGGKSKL
Sequence of Retinoic acid receptor RXR-alpha (Homo sapiens) (P19793 whole entry, looked up): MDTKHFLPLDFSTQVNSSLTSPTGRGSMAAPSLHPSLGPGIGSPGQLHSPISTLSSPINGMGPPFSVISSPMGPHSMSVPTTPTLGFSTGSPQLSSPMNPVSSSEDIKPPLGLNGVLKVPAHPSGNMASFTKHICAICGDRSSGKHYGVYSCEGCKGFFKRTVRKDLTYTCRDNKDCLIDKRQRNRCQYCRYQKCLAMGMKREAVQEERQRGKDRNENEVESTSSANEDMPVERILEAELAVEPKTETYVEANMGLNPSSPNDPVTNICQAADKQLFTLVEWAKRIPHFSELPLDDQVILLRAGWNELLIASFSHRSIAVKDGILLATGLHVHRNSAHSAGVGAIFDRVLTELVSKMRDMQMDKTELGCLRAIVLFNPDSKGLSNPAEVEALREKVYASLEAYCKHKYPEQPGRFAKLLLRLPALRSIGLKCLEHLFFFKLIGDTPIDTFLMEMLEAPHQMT
Sequence of Thyroid hormone receptor beta (Homo sapiens) (P10828 whole entry, looked up): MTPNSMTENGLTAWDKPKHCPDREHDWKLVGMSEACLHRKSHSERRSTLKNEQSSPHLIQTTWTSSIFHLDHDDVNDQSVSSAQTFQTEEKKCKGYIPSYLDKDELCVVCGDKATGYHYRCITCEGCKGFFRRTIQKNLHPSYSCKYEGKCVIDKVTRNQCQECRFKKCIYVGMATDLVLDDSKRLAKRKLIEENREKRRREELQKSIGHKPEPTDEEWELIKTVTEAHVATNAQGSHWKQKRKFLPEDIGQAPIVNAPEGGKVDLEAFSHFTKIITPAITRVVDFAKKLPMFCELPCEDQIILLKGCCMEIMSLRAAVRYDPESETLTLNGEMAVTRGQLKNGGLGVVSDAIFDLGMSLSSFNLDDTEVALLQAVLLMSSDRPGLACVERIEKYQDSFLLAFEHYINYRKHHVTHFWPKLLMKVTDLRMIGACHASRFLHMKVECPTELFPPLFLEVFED
Sequence of Voltage-gated inwardly rectifying potassium channel KCNH2 (Homo sapiens) (Q12809 whole entry, looked up): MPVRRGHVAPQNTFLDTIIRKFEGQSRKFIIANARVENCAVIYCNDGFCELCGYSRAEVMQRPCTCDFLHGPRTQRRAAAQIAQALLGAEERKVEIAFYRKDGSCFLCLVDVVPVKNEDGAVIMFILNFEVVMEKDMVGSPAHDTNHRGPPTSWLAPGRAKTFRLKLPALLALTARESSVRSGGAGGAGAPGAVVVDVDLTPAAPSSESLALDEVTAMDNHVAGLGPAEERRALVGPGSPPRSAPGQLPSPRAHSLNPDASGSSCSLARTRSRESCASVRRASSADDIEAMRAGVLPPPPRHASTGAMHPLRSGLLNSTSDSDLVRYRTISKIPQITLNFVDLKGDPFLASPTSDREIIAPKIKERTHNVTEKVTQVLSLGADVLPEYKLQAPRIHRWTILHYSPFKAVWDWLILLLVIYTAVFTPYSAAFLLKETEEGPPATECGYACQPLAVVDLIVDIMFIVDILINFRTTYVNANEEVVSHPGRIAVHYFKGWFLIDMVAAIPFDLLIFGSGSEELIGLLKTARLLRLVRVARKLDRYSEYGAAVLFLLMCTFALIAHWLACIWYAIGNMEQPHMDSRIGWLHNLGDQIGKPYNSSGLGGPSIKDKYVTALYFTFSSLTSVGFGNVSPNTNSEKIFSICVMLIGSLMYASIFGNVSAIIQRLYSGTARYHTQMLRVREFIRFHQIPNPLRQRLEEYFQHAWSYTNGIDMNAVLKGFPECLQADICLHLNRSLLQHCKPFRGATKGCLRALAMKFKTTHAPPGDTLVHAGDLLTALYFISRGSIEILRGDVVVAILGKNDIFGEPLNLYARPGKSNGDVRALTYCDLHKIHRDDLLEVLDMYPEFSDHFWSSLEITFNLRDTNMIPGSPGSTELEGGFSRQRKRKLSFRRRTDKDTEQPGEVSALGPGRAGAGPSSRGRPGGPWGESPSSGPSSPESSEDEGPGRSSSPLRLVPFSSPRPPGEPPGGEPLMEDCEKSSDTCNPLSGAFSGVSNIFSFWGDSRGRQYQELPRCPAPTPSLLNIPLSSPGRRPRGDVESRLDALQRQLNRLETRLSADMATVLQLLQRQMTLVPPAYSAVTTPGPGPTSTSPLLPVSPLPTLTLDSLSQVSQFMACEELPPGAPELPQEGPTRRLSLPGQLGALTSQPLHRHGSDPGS

Compound: CCc1cccc2c3c([nH]c12)[C@@](CC)(CC(=O)O)OCC3
- outcome [1]: inactive
- outcome [2]: inactive

Compound: O=C(/C=C/C=C/c1ccc2c(c1)OCO2)N1CCCCC1
- outcome [3]: inactive
- outcome [4]: inactive
- activity change % (negative = inhibition) [5]: -4.09% (inactive)

Compound: CCOC(=O)C(CCc1ccccc1)NC(C)C(=O)N1Cc2ccccc2CC1C(=O)O (centres undefined)
- outcome [1]: inactive
- outcome [2]: inactive

Compound: CCC(=O)OCC(=O)[C@@]1(OC(=O)CC)[C@@H](C)C[C@H]2[C@@H]3CCC4=CC(=O)C=C[C@]4(C)[C@@]3(F)[C@@H](O)C[C@@]21C
- outcome [1]: inactive

Compound: C=C1C[C@]23C[C@@]1(O)CC[C@H]2[C@@]12C=C[C@H](O)[C@@](C)(C(=O)O1)[C@H]2[C@@H]3C(=O)O
- outcome [3]: inactive
- max response [6]: -10.6%
- outcome [7]: inactive
- outcome [4]: inactive
- max response [8]: 4.31%
- max response [9]: 6.93% (inactive)
- activity change % (negative = inhibition) [5]: 23.9% (inactive)
- outcome [10]: inactive

Compound: COc1ccc(CCC(=O)c2c(O)cc(O[C@@H]3O[C@H](CO)[C@@H](O)[C@H](O)[C@H]3O[C@@H]3O[C@@H](C)[C@H](O)[C@@H](O)[C@H]3O)cc2O)cc1O
- outcome [3]: inactive
- max response [6]: 1.28%
- outcome [7]: inactive
- outcome [4]: inactive
- max response [8]: -15.7%
- max response [9]: 10.3% (inactive)
- activity change % (negative = inhibition) [5]: -11.4% (inactive)
- outcome [10]: inactive
